# From PubChem
# TRHR PAM – TRH receptor (human) allosteric enhancement; P34981; TRHR cells, fluo-8 calcium fluorescence, EC20 TRH enhancement; enhancement, % at 2 µM; 360,000 tested, 0.66% active; AID 493056; in the data active = enhancement above about 30%; note: 0% is about no effect
# Target sequence (P34981 whole entry, looked up): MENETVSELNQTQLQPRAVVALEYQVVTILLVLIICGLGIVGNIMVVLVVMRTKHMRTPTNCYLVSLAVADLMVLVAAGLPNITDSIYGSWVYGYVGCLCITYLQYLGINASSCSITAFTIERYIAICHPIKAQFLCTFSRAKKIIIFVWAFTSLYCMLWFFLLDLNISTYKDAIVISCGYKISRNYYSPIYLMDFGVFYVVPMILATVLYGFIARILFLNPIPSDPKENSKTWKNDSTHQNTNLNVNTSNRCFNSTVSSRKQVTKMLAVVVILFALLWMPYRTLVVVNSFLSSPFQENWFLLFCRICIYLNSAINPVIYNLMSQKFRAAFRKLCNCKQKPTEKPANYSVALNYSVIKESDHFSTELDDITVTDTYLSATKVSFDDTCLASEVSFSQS
#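 Enhancer read-out: after compound pinning and an initial kinetic agonist-mode read, an EC20 of TRH (10 nM final) was injected and fluo-8 calcium signal (Ex 480/Em 530) followed at 1 s/cycle for 100 cycles in TRHR-expressing cells.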
# D1 antag – human D1 dopamine receptor antagonism. P21728. HEK293 TREx D1 cells, calcium flux, dopamine EC80; hits give low values. activity change, negative = inhibition, % at 10 µM. 360,000 tested, 3.2% active; in the data active = activity change below about -30%; note: % is set by controls: 0 for no effect and ±100 for the full control effect
#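 Kinetic fluorescence of a calcium dye serves as the read-out. D1-expressing Hek293 Trex cells, induced overnight at 30 C, are exposed to compound for 180 s before an EC80 dopamine addition, then read 180 s further.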
# D1 PAM – enhances dopamine response at the human D1 receptor; 360,000 tested, 0.036% active; P21728; AID 504651; potentiation, % at 10 µM; HEK293 TREx D1 cells, calcium flux, dopamine EC20 potentiation; in the data active = potentiation above about 30%; note: 0% is about no effect
# TRHR agonist – activates the human TRH receptor; TRHR cells, calcium flux fluo-8, FDSS agonist mode; activation, % at 2 µM; 360,000 tested, 0.18% active; note: 0% is about no effect
#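 Fluo-8-loaded TRHR cells; 10 s baseline, compound added, kinetic Ca2+ fluorescence read 1/s, agonist mode.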
# D1 agonist – human D1 receptor agonism; P21728; HEK293 T-REx D1 cells, calcium flux, agonist mode; activation, % at 2 µM; 360,000 tested, 1% active; AID 504660; note: 0% is about no effect
#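 Agonism was scored from calcium flux recorded over 180 s (1 read/s) after pintool compound addition, following a 10-cycle baseline. Cells were inducible force-coupled HEK293 TREx D1, plated overnight at 30 C and loaded with no-wash calcium dye.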
# Numbers without * were called inactive; . = no result shown; ! = not confirmed by another sample. In the library only some 4.7% were active in any assay of this set; here they are far more common. Cut-off read from the data, not from the text of the source, unless noted: active = activation above about 30%; inactive = the rest.
SMILES,TRHR PAM,D1 antag,D1 PAM,TRHR agonist,D1 agonist
COc1cc(/C=C(\NC(C)=O)C(=O)O)cc(OC)c1OC,-3,-9,-6,1,2
Cc1cccc(Cl)c1NC(=S)NN,6,-42*,4,0,3
CCOc1ccccc1NS(=O)(=O)c1ccc(-c2cnc(C3CC3)o2)cc1,-5,-38*!,-2,0,18
N#Cc1c(Cl)nsc1NC(=O)c1ccccc1,-4,-37*,-4,5,34*
Cc1ccc(NC(=O)C2(c3cccs3)CCOCC2)cc1Cl,4,.,1,0,-4
O=c1oc2c(CN3CCOCC3)c(O)ccc2c2c1CCC2,8,8,0,0,1
O=C(CSCc1ccccc1Cl)Nc1ccc2c(c1)OCCO2,-3,-36*,2,0,1
Cn1c(=O)c2c(-c3ccccc3)n3c(c2n(C)c1=O)C(c1ccccc1[N+](=O)[O-])Nc1ccccc1-3 (stereo not given),4,-3,4,0,2
COc1ccc(Cc2nnc(SC(C)C(=O)Nc3ccc(C(N)=O)cc3)o2)cc1 (stereo not given),15,-12,-3,0,-2
Cc1nc(-c2ccc(C)c(N3CCN(C(=O)Nc4ccc(Br)cc4)CC3)c2)no1,3,-8,-5,0,2
CN(Cc1ccccc1)S(=O)(=O)c1ccc(S(=O)(=O)N(Cc2ccc(F)cc2)C2CCCC2)cc1,-4,.,-2,0,-3
Cc1ccc(NC(=O)Cc2coc3ccc(C(C)C)cc23)cc1Cl,3,-2,0,-1,38*
COc1ccc(CCNC(=O)COc2ccc(-c3ccc(C)cc3)cc2)cc1OC,2,-31*,-1,0,2
CCOC(=O)C1=C(CSc2nc(CC)c(C)cc2C#N)OC(N)=C(C#N)C1c1ccc(OC)cc1 (stereo not given),-9,4,-1,2,7
O=C(CCCSc1nc2ccccc2[nH]1)NC1CCCCC1,-2,6,-2,1,2
Cc1c(C(=O)N2CCCCC2)c(S(=O)(=O)N2CCN(c3ccc(Cl)cc3)CC2)c(C)n1C,-1,-32*,-10,-1,7
Cc1ccc(N(CCC#N)C(=O)COC(=O)c2cc(C)oc2C)cc1,0,-20,2,0,4
CN1C/C(=C/c2ccncc2)C(=O)/C(=C/c2ccncc2)C1,-5,7,-5,0,2
CCOc1ccc(-c2ccc(SCC(=O)NC3CCCCC3)nn2)cc1,3,-14,0,0,-1
Cc1ccc(O)c(C(=O)c2cc(C#N)c(=O)n(Cc3ccccc3)c2)c1,-4,0,-2,3,6
NS(=O)(=O)c1ccc(NC(=O)COC(=O)C2(c3ccccc3F)CCCC2)cc1,-4,-34*,-7,0,1
COc1ccc(F)cc1CN1CCN(CC(=O)Nc2ccccc2C(=O)NC2CC2)CC1,0,-37*,-7,-1,1
Cc1cc(C)c(S(=O)(=O)NCc2ccc3c(c2)cc(C)n3C)c(C)c1,5,-37*,-8,0,-2
O=c1oc2ccccc2c(NC2CCCCC2)c1NS(=O)(=O)c1ccc(F)cc1,-9,3,0,0,4
CN1CCc2c(sc3c2C(=O)NC(c2ccc(OC(=O)c4ccc(C(C)(C)C)cc4)cc2)N3)C1 (stereo not given),9,-11,13,121*,263*
SMILES,TRHR PAM,D1 antag,D1 PAM,TRHR agonist,D1 agonist
O=[S+]([O-])(c1ccc2nsnc2c1)N1CCN([S+](=O)([O-])c2c(F)cccc2F)CC1,-1,8,-3,1,2
COc1ccc(CCNC(=O)CCOc2ccc(C)cc2)cc1OC,-9,-18,0,1,1
COc1ccc2c(n1)Sc1nc3ccccc3nc1N2,10,-24,2,90*,262*
CCc1ccc(NC(=O)CC2C(=O)N(c3ccc(F)cc3)C(=O)N2Cc2ccc(F)cc2)cc1 (stereo not given),-3,-31*,-4,1,1
COc1ccc(NC(=O)CCS(=O)(=O)c2cccc3nonc23)c(OC)c1,-4,-45*,1,0,0
CCCCNc1nc2sc3c(c2c(=O)n1-c1cccc(Cl)c1)CCN(C)C3,-2,-39*,-5,1,3
